# Measured values published in the supplement of paper PMC10849652.
# Targets with a hit are over-represented here; the source holds about 7,900 in all. About 0.6% of all pairs of compound and target were hits. Unmarked numbers belong to inactive results.
# Legend:
# Assay in all cases: log2 fold change, soluble protein after heating vs DMSO (PISA); higher = thermal stabilisation; K562 cells, 10 uM, 30 min; active = over 0.2 and 3.5 SD of the protein, either way, in both replicates (recomputed)
# [1] = compound: CC[C@@H]1C(=O)N(C)c2cnc(Nc3ccc(C(=O)NC4CCN(C)CC4)cc3OC)nc2N1C1CCCC1
# Procedure, shortened: (§1)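 For each measurement, 10 μM compound was applied for 30 min to K562 cells at 2×10^6 cells/mL. Aliquots were heated for 3 min across 48°C-58°C, pooled, and extracted in PBS with 0.5% NP-40 at 4°C; the supernatant after 21,000xg for 90 min was soluble protein. This was quantified by TMTpro 16plex LC-MS/MS with channel sums equalised, and thermal stability was reported relative to control samples from duplicates, on a log2 fold-change scale.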
# [2] = compound: CC[C@@H]1C(=O)N(C)c2cnc(Nc3ccc(C(=O)N[C@H]4CC[C@H](N5CCN(CC6CC6)CC5)CC4)cc3OC)nc2N1C(C)C [volasertib]
# Procedure, shortened: as §1
# [3] = compound: CC[C@H](C)N1C=C(C2=C(C=C(C=C21)C3=CN=C(C=C3)N4CCNCC4)C(=O)NCC5=C(C=C(NC5=O)C)C)C
# Procedure, shortened: as §1
# [4] = compound: CC[C@H](C)[C@@H](C(=O)N[C@@H]([C@@H](C)O)C(=O)N[C@@H](CC(C)C)C(=O)[C@]1(CO1)C)NC(=O)[C@H]([C@@H](C)CC)N(C)C(=O)C [epoxomicin]
# Procedure, shortened: as §1
# [5] = compound: CCn1c(C(=O)N(C2CC2)C2CC2)cc2c3c(ncn3C)c(Nc3cc(C)n(C)n3)nc21
# Procedure, shortened: as §1
# [6] = compound: CCn1cc(-c2ccnc3[nH]c(-c4cccc(CN(C)C)c4)cc23)c(-c2ccc(NC(=O)N(C)C)cc2)n1
# Procedure, shortened: as §1
# [7] = compound: CN(C)CC(=O)Nc1ccc2[nH]c(=O)c3ccccc3c2c1
# Procedure, shortened: as §1
# [8] = compound: CN1C2=C(C3=C1C(=O)N(N=C3)CC4=CC(=CC=C4)N)SC(=C2)S(=O)C
# Procedure, shortened: as §1
# [9] = compound: CN1CCC(CNc2ccc3ncc(-c4cccc(OC(F)(F)F)c4)n3n2)CC1
# Procedure, shortened: as §1
# [10] = compound: CN1CCN(CCOc2cc(OC3CCOCC3)c3c(Nc4c(Cl)ccc5c4OCO5)ncnc3c2)CC1 [saracatinib]
# Procedure, shortened: as §1
# [11] = compound: CN1CCN(c2nc(C3=C(c4c[nH]c5ccccc45)C(=O)NC3=O)c3ccccc3n2)CC1 [sotrastaurin]
# Procedure, shortened: as §1
# [12] = compound: CN1CC[C@H](c2c(O)cc(O)c3c(=O)cc(-c4ccccc4Cl)oc23)[C@H](O)C1 [alvocidib]
# Procedure, shortened: as §1
# [13] = compound: CN1CCc2c(c3ccccc3n2Cc2ccc(C(=O)NO)cc2)C1 [Tubastatin A]
# Procedure, shortened: as §1
# [14] = compound: CNC(=O)C1=CC=CC=C1NC2=NC(=NC=C2Cl)NC3=C(C=C(C=C3)N4CCOCC4)OC
# Procedure, shortened: as §1
# [15] = compound: CNC(=O)c1ccc(Nc2ncc(C(F)(F)F)c(NCc3nccnc3N(C)S(C)(=O)=O)n2)cc1 [defactinib]
# Procedure, shortened: as §1
# [16] = compound: CNCc1ccc(-c2[nH]c3cc(F)cc4c3c2CCNC4=O)cc1 [rucaparib]
# Procedure, shortened: as §1
# [17] = compound: CNc1nc(-c2ccc3c(N)n[nH]c3c2)cc(N2C[C@@H](C(=O)NC3CCCCC3)CC[C@H]2C)n1
# Procedure, shortened: as §1
# [18] = compound: COC(=O)N[C@@H](C)CNc1nccc(-c2cn(C(C)C)nc2-c2cc(Cl)cc(NS(C)(=O)=O)c2F)n1 [encorafenib]
# Procedure, shortened: as §1
# [19] = compound: COC(=O)[C@H](CCSC)NC(=O)C1=C(C=C(C=C1)NC[C@H](CS)N)C2=CC=CC=C2
# Procedure, shortened: as §1
# [20] = compound: CN(CCOC1=CC=C(C=C1)C[C@H]2C(=O)NC(=O)S2)C3=CC=CC=N3 (racemic) [rosiglitazone]
# Procedure, shortened: as §1
# Chain of UniProt Q15642 (Q15642 whole entry, looked up): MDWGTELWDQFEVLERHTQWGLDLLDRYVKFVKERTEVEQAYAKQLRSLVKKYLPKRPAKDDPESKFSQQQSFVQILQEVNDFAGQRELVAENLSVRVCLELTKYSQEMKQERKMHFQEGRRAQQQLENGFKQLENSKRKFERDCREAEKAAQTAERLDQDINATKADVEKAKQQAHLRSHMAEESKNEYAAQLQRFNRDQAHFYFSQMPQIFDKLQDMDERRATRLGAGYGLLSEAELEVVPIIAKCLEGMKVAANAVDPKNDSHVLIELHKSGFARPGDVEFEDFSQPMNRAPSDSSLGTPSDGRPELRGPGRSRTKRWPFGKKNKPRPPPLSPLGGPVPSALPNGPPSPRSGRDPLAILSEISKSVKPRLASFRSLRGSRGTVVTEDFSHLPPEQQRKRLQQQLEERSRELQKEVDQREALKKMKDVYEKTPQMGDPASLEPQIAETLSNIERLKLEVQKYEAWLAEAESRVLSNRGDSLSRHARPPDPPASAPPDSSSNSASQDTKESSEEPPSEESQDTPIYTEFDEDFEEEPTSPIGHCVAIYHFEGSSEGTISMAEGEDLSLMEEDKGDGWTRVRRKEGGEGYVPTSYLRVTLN
# Chain of UniProt P21796 (P21796 whole entry, looked up): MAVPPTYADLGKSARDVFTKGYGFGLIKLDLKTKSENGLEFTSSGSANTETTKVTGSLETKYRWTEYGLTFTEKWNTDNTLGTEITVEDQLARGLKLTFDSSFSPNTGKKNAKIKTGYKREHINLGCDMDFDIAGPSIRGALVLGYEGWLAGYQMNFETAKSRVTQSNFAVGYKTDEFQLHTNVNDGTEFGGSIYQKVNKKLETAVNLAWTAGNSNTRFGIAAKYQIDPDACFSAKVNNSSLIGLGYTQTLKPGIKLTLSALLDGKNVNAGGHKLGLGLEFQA
# Chain of UniProt A6NIH7 (A6NIH7 whole entry, looked up): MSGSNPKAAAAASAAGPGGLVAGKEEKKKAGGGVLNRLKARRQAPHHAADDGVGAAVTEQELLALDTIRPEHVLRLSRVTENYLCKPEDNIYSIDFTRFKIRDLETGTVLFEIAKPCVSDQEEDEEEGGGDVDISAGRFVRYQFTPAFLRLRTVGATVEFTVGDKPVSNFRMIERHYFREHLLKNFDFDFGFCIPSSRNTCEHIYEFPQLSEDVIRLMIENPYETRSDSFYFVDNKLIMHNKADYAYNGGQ
# Chain of UniProt O95155 (O95155 whole entry, looked up): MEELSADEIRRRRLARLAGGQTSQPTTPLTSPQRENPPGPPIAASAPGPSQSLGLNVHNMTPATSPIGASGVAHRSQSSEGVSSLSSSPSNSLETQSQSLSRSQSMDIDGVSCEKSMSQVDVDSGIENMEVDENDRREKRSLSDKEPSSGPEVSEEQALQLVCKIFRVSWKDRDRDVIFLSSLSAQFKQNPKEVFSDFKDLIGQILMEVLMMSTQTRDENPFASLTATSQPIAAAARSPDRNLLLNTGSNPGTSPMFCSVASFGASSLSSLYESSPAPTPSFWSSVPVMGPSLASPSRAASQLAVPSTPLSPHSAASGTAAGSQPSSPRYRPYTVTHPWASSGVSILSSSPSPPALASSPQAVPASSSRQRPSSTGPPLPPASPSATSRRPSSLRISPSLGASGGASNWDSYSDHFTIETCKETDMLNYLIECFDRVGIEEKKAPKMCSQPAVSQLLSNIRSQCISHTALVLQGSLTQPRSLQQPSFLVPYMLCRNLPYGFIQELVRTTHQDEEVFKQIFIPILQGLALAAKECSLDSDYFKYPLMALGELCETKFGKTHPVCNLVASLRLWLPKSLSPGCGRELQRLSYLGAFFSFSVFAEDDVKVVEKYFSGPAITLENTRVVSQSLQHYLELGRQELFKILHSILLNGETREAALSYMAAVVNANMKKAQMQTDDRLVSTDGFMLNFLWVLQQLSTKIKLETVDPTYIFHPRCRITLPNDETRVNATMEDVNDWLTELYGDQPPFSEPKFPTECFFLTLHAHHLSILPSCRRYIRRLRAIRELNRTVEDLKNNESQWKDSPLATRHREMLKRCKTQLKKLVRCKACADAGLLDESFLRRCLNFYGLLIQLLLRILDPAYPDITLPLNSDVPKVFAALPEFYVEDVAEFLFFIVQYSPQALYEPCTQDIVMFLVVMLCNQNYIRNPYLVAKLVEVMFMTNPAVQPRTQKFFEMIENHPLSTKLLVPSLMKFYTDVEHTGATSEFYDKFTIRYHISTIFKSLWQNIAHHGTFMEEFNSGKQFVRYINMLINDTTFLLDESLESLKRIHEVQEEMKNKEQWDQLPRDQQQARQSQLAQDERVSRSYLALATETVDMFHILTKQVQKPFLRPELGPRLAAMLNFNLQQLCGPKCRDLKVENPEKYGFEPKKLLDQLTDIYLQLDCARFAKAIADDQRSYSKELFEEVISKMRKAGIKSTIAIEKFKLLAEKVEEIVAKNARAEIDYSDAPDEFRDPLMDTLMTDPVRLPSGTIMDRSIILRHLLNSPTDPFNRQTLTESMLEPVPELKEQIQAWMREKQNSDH
# Chain of UniProt Q9Y5L0 (Q9Y5L0 whole entry, looked up): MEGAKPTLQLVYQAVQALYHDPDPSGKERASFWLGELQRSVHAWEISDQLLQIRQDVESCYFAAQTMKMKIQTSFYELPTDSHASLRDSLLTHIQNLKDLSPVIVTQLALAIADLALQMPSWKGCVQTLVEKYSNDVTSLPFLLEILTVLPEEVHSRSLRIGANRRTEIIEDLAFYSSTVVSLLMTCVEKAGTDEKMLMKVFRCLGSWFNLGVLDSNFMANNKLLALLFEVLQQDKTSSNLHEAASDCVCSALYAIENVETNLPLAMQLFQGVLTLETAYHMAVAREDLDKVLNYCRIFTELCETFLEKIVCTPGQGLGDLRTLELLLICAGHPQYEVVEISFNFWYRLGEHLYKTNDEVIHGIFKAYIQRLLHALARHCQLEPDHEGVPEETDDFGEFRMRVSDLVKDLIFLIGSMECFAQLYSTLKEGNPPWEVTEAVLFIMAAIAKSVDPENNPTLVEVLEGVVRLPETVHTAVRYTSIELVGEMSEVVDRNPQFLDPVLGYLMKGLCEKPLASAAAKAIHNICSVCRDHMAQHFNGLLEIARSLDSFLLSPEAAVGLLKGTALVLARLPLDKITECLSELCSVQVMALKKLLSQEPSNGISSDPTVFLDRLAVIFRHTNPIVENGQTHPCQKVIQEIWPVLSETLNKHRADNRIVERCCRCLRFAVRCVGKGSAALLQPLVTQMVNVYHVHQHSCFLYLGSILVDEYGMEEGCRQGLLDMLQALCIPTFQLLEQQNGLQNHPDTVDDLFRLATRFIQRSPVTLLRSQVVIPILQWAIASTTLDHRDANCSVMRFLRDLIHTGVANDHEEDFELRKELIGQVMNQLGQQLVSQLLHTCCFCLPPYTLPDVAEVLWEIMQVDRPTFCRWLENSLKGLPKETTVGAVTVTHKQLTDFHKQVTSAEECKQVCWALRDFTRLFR
# Chain of UniProt Q9NQ34 (Q9NQ34 whole entry, looked up): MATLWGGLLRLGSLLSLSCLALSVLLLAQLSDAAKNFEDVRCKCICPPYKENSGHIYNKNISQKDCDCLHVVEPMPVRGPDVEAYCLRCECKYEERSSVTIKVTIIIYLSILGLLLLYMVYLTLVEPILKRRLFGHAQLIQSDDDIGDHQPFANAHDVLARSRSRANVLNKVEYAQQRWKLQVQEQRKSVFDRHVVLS
# Chain of UniProt P61960 (P61960 whole entry, looked up): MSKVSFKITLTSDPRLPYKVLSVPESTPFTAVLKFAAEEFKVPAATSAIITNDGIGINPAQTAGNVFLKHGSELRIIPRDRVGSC
# Chain of UniProt Q9Y5K5 (Q9Y5K5 whole entry, looked up): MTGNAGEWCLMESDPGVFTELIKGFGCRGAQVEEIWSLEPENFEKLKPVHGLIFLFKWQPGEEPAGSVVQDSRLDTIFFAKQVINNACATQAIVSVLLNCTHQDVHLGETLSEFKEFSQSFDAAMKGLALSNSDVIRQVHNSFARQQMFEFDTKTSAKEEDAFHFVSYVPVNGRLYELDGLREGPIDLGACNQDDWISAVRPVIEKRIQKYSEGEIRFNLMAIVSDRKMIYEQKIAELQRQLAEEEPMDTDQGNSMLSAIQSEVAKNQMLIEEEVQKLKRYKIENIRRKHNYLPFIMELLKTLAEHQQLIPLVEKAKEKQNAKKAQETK
# Chain of UniProt Q9Y5Z9 (Q9Y5Z9 whole entry, looked up): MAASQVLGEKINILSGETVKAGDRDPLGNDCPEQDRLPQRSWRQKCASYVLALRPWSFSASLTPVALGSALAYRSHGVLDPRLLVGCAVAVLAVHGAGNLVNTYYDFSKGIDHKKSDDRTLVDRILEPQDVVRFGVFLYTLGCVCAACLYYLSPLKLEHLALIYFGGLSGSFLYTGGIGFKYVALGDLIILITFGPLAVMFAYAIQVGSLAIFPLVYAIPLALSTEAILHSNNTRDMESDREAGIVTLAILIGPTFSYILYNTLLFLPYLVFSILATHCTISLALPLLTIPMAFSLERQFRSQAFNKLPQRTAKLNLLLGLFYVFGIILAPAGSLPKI
# Chain of UniProt Q9H4I3 (Q9H4I3 whole entry, looked up): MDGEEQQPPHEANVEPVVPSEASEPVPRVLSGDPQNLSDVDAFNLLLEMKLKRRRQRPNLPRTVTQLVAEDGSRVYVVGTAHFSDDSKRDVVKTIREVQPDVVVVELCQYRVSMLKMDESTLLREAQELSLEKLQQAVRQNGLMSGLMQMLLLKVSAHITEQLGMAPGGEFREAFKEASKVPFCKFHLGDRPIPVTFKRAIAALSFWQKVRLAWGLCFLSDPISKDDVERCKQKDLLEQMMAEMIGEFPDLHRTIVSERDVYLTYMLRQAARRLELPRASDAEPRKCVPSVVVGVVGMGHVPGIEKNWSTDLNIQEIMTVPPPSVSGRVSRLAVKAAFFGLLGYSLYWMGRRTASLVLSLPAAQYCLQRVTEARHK
# Chain of UniProt Q9BQB6 (Q9BQB6 whole entry, looked up): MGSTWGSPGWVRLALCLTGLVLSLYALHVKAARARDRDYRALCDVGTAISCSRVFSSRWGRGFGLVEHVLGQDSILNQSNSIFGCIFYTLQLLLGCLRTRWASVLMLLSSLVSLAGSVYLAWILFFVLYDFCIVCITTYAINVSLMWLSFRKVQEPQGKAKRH
Target,log2 fold change [1],log2 fold change [2],log2 fold change [3],log2 fold change [4],log2 fold change [5],log2 fold change [6],log2 fold change [7],log2 fold change [8],log2 fold change [9],log2 fold change [10],log2 fold change [11],log2 fold change [12],log2 fold change [13],log2 fold change [14],log2 fold change [15],log2 fold change [16],log2 fold change [17],log2 fold change [18],log2 fold change [19],log2 fold change [20]
VDAC1 (UniProt P21796),0.019,0.063,-0.013,0.012,0.023,-0.009,-0.005,-0.022,0.055,0.074,0.035,0.016,-0.014,0.011,0.005,-0.022,-0.026,-0.03,0.014,
TMEM9B (UniProt Q9NQ34),0.035,-0.192,-0.011,0.109,0.035,0.049,-0.023,,-0.054,,0.019,0.075,-0.033,-0.029,-0.029,-0.02,,0.063,-0.001,0.037
TNPO3 (UniProt Q9Y5L0),-0.182,-0.406 (active),0.039,0.041,0.002,-0.075,0.041,-0.036,-0.128,0.034,-0.075,-0.114,-0.03,-0.011,-0.067,0,-0.013,0.032,-0.003,0.046
TXNL4B (UniProt Q9NX01),0.075,-0.111,-0.036,,-0.015,-0.069,0.186,0.051,-0.053,-0.053,0.189,-0.073,0.03,0.02,-0.093,0.022,-0.062,-0.021,-0.199,0.056
TRIM44 (UniProt Q96DX7),0.003,-0.028,-0.024,,0.014,0.005,-0.004,-0.069,0.041,0.035,-0.076,-0.008,0.116,-0.01,-0.053,-0.092,-0.026,0.032,0.025,0.035
UCHL5 isoform 3 (UniProt Q9Y5K5),-0.008,-0.617 (active),0.126,0.293,0.107,,0.074,,,,-0.292,-0.156,-0.035,0.136,0.03,-0.08,,0.241,-0.254,0.062
VKORC1 (UniProt Q9BQB6),-0.006,-0.079,-0.088,,-0.078,0.008,0.072,0.03,-0.09,0.002,-0.086,0.073,-0.052,0.105,-0.038,-0.059,0.026,0.057,-0.023,0.033
UNC119B (UniProt A6NIH7),-0.168,0.066,-0.224,,-0.134,-0.104,-0.023,0.004,0.047,-0.076,0.013,-0.206,0.124,-0.031,-0.064,0.133,0.316,0.026,-0.048,0.001
VDAC1 (UniProt C9JI87),0.097,0.08,-0.334,-0.007,0,,,0.21,,-0.027,0.034,0.201,,-0.135,,-0.247,-0.189,-0.087,,
USP48 isoform 8 (UniProt Q86UV5),-0.55 (active),-0.84 (active),0.144,-0.058,-0.03,-0.047,0.195,-0.013,-0.459,-0.037,-0.403,-0.358,0.197,0.016,-0.462,-0.085,-0.044,0.065,-0.081,0.064
TRIP10 isoform 2 (UniProt Q15642),-0.033,-0.276,-0.018,-0.285,-0.073,-0.101,-0.18,0.045,-0.075,0.021,0.151,0,0.051,-0.258,-0.196,0.071,-0.081,-0.147,-0.246,-0.012
WDR37 isoform 2 (UniProt Q9Y2I8),0.078,-0.022,-0.005,-0.049,0.007,-0.049,-0.004,0.246,-0.005,-0.094,-0.01,0.207,-0.019,-0.077,0,0.064,-0.108,0.084,-0.007,0.078
TRABD (UniProt Q9H4I3),0.245,0.215,0,-0.004,0.128,-0.108,0.029,,0.228,,0.003,-0.151,0.06,0.131,-0.096,0.073,,-0.01,-0.033,0.001
UFM1 (UniProt P61960),0.025,-0.13,-0.092,0.023,-0.026,,0.043,-0.062,,0.028,-0.004,-0.262,0.097,0.026,-0.066,-0.119,-0.013,0.029,-0.031,0.029
TUT4 (UniProt Q5TAX3),-0.064,-0.229,-0.15,-0.219,-0.041,0.046,0.018,0.566 (active),-0.235,-0.089,0.003,0.112,0.073,-0.075,-0.095,-0.001,-0.008,-0.144,0.082,-0.012
UBIAD1 (UniProt Q9Y5Z9),-0.008,-0.065,-0.014,,-0.009,0.027,-0.011,-0.094,-0.041,0.003,0.208,0.021,-0.078,0.054,0.002,0.473 (active),-0.053,-0.035,-0.039,0.044
UBE4B isoform 4 (UniProt O95155),-0.046,-0.229 (active),0.024,0.023,0,-0.005,0.01,-0.003,-0.079,0.018,-0.038,-0.104,0.016,0.02,-0.071,-0.077,-0.058,0.01,-0.001,0.05
